Assay results published in PubChem BioAssay (Tox21).
“And” between values parts separate entries of the source, which are not always exact repeats. Equal values may be shown once. Results filed as inconclusive are left out. The source made the active and inactive calls. Unless noted, calls come from the whole dose curve; as a rule, active = well fitted curve in the direction sought with a large enough effect in the repeat runs; inconclusive = weak or mixed curves; inactive = no such curve, though single readings can be large; an effect the other way counts as inactive or inconclusive.

Key:
[1] = biological target: Peroxisome proliferator-activated receptor delta (Homo sapiens) (UniProt Q03181); experiment: qHTS assay to identify small molecule agonists of the peroxisome proliferator-activated receptor delta (PPARd) signaling pathway (AID 743212; calls by dose curve); conditions: HEK293H PPARd-UAS-bla, beta-lactamase FRET ratio, 17 h; series mostly up to 62.6 µM
In short: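 Steps: seed PPARd-bla HEK293H cells; incubate 5 h, 37 C, 5% CO2; add compounds in DMSO; incubate, 37 C; add LiveBLAzer B/G FRET substrate; hold 2 h at room temperature; measure fluorescence.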

[2] = qHTS assay to identify small molecule antagonists of the peroxisome proliferator-activated receptor delta (PPARd) signaling pathway - cell viability counter screen (AID 743213); conditions: PPARd-bla HEK293H viability, CellTiter-Glo luminescence, 17 h; series mostly up to 62 µM; note: nearly all actives have a fitted effect of over 50% in size; note: potency is the fitted concentration of half-maximal effect
In short: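 Luminescence from CellTiter-Glo, added after the bla read and incubated 30 min at room temperature, gives viability of HEK293H PPARd-bla cells exposed to compounds for 17 h at 37 C with 300 nM L165041.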

[3] = biological target: Peroxisome proliferator-activated receptor delta (Homo sapiens) (UniProt Q03181); experiment: qHTS assay to identify small molecule antagonists of the peroxisome proliferator-activated receptor delta (PPARd) signaling pathway (AID 743215; active = well fitted inhibition curve with a large enough effect in the signal ratio in the repeat runs, not every such curve was filed as active; the % refers to the signal ratio;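 note: cells stimulated with agonist L165041 at 300 nM final during compound exposure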); conditions: HEK293H PPARd-UAS-bla, beta-lactamase FRET ratio, antagonist, 17 h; series mostly up to 62 µM
In short: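 Here, a reporter line (HEK293H, beta-lactamase under a UAS) measures PPARd signaling. Compounds are tested against agonist L165041 at 300 nM final concentration over 17 h at 37 C, with fluorescence read after substrate.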

[4] = qHTS assay to identify small molecule agonists of the farnesoid-X-receptor (FXR) signaling pathway - cell viability counter screen (AID 743218); conditions: FXR-bla HEK293T viability, CellTiter-Glo luminescence, 16 h; series mostly up to 62.6 µM; note: nearly all actives have a fitted effect of over 45% in size; note: potency is the fitted concentration of half-maximal effect
In short: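 Quantitative HTS counter screen measuring ATP-based viability via CellTiter-Glo luminescence in HEK 293T cells carrying a UAS-driven beta-lactamase reporter, after 16 h compound exposure at 37 C.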

[5] = biological target: Bile acid receptor (Homo sapiens) (UniProt Q96RI1); experiment: qHTS assay to identify small molecule agonists of the farnesoid-X-receptor (FXR) signaling pathway (AID 743220; active = well fitted activation curve with a large enough effect in the signal ratio in the repeat runs, not every such curve was filed as active; the % refers to the signal ratio); conditions: HEK293T FXR-UAS-bla, beta-lactamase FRET ratio, 16 h; series mostly up to 62.6 µM
In short: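 FXR-UAS-bla HEK 293T cells carrying a UAS-driven beta-lactamase reporter were plated for 5 h at 37C/5% CO2, then exposed to DMSO-dissolved Tox21 10K compounds for 16 h at 37C. A LiveBLAzer B/G FRET substrate was loaded for 2 h at room temperature before fluorescence reading.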

[6] = qHTS assay to identify small molecule antagonists of the farnesoid-X-receptor (FXR) signaling pathway - cell viability counter screen (AID 743221; active = well fitted cell-killing curve with a large enough effect in the repeat runs, not every such curve was filed as active; note: nearly all actives have a fitted effect of over 50% in size; note: potency is the fitted concentration of half-maximal effect); conditions: FXR-bla HEK293T viability, CellTiter-Glo luminescence, 16 h; series mostly up to 62.6 µM
In short: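 FXR-UAS-bla HEK 293T cells were treated with test compounds plus chenodeoxycholic acid (50 uM final) for 16 h at 37 C. Cell viability in the same wells was then read as CellTiter-Glo luminescence after 30 min at room temperature.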

[7] = biological target: Vitamin D3 receptor (Homo sapiens) (UniProt P11473); experiment: qHTS assay to identify small molecule agonists of the vitamin D receptor (VDR) signaling pathway (AID 743222; calls by dose curve); conditions: HEK293T VDR-UAS-bla, beta-lactamase FRET ratio, 16 h; series mostly up to 63.5 µM
In short: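 Tox21 cell reporter format: VDR-bla line, 16 h compound exposure in 5% CO2 at 37C, then fluorescence intensity after 2 h with LiveBLAzer B/G FRET substrate.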

[8] = biological target: Vitamin D3 receptor (Homo sapiens) (UniProt P11473); experiment: qHTS assay to identify small molecule antagonists of the vitamin D receptor (VDR) signaling pathway (AID 743223; active = well fitted inhibition curve with a large enough effect in the signal ratio in the repeat runs, not every such curve was filed as active; the % refers to the signal ratio); conditions: VDR-UAS-bla HEK293T, beta-lactamase FRET ratio, 16 h; series mostly up to 61 µM
In short: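 VDR-bla cells were plated, incubated 4 h at 37C, then given compound and 1alpha,25-dihydroxyvitamin D3 (3 nM final). After 16 h at 37C, LiveBLAzer B/G FRET substrate was added for 2 h at room temperature and fluorescence read.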

[9] = qHTS assay to identify small molecule agonists of the peroxisome proliferator-activated receptor delta (PPARd) signaling pathway - cell viability counter screen (AID 743211); conditions: PPARd-bla HEK293H viability, CellTiter-Glo luminescence, 17 h; series mostly up to 62.6 µM; note: nearly all actives have a fitted effect of over 55% in size
In short: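 PPARd-bla HEK293H cells (UAS-beta-lactamase reporter) were treated with compounds for 17 h at 37 C. Viability was then read in the same wells by CellTiter-Glo luminescence after 30 min at room temperature.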

Measured: Potency

Chain of Vitamin D3 receptor (Homo sapiens) (P11473 whole entry, looked up): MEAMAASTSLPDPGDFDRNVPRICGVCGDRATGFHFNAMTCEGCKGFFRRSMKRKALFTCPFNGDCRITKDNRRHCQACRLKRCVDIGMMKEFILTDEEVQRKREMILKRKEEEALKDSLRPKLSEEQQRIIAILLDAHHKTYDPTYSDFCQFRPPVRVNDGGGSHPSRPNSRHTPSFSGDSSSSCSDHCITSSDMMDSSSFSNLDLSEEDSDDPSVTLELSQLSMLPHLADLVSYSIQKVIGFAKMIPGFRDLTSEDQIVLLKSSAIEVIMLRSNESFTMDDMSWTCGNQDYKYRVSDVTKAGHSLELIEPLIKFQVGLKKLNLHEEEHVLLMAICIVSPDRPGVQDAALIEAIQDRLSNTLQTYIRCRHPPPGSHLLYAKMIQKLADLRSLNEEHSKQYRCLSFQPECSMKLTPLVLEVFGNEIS
Chain of Bile acid receptor (Homo sapiens) (Q96RI1 whole entry, looked up): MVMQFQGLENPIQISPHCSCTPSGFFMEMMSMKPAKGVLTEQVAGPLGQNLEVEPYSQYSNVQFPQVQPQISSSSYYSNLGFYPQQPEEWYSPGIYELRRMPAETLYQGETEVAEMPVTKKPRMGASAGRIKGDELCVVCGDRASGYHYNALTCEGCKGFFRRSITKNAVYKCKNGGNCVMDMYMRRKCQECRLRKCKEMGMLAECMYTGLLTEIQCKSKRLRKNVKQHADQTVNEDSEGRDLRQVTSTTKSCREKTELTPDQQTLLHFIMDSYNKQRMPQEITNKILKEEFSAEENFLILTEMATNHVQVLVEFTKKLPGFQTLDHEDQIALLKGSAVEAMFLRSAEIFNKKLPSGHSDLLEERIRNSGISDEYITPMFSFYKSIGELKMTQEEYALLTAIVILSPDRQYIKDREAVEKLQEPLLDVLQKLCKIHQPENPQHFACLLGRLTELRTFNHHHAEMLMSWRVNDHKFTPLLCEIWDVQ
Chain of Peroxisome proliferator-activated receptor delta (Homo sapiens) (Q03181 whole entry, looked up): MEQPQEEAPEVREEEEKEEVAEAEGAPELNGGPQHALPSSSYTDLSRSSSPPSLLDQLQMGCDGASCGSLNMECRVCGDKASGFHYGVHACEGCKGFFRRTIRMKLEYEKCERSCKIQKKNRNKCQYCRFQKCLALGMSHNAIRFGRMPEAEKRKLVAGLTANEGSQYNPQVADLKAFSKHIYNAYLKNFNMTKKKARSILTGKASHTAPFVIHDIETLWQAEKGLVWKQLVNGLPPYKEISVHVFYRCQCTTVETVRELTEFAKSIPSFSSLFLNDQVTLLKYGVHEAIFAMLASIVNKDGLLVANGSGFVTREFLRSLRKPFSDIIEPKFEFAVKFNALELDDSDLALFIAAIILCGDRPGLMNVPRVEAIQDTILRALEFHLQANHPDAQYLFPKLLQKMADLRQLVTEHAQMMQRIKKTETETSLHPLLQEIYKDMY

NC(N)=Nc1nc(CSCC/C(N)=N/S(N)(=O)=O)cs1
not listed: [9]
inactive: all other assays above

CC(C)(c1ccccc1)c1ccc(Nc2ccc(C(C)(C)c3ccccc3)cc2)cc1
inactive: [9] | [4] | [6]

CCN(CC)c1ccc2c(C)cc(=O)oc2c1
inactive: [9] | [2] | [4] | [6]

NNCCc1ccccc1
not listed: [5] | [9]
inactive: all other assays above

O
inactive: [4] | [6]

NC(N)=NC(=O)Cc1c(Cl)cccc1Cl
inactive: [1] | [3] | [6] | [7] | [8]

Cc1c(O)cccc1C(=O)N[C@@H](CSc1ccccc1)[C@H](O)CN1C[C@H]2CCCC[C@H]2C[C@H]1C(=O)NC(C)(C)C
inactive: [5]
active: [2] 15.1 µM and 23.7 µM | [4] 6.74 µM and 26.6 µM | [6] 19 µM and 26.6 µM

C/C=C/c1ccc(OCC)c(O)c1
not listed: [4] | [5] | [9]
inactive: all other assays above

N[C@@H]1CONC1=O
inactive: [4] | [5] | [6] | [7] | [8]

COC(c1ccccc1)(c1ccccc1)[C@H](Oc1nc(C)cc(C)n1)C(=O)O
not listed: [3] | [4] | [9]
inactive: all other assays above

CCC(C)(C)C(=O)O[C@H]1C[C@@H](C)C=C2C=C[C@H](C)[C@H](CC[C@@H]3C[C@@H](O)CC(=O)O3)[C@H]21
active: [6] 11 µM
inactive: [2] | [4] | [7]
